Screens from PubChem.
SW480 rerep – A quantitative high throughput screen for small molecules that induce DNA re-replication in SW480 colon adenocarcinoma cells; Potency, µM (highest dose often 46.1 µM), usual class: activators; actives 1.8% (n = 340,000); AID 624297, 2012; SW480 DNA re-replication, Hoechst DNA content imaging, 48 h; further: nearly all actives have a fitted effect of over 55% in size
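250 cells/well; 23 nL cpd via pin tool; 48 hr, 37 C, 5% CO2; Hoechst 40 min; imager read of total nuclear intensity, ex 405/em 500-530 nm.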
KB-3-1 tox – qHTS assay for MDR1-selective chemotherapeutics: Primary screen using the parental adenocarcinoma cell KB-3-1 | KB-3-1 viability, CellTiter-Glo ATP luminescence, 72 h | Potency, µM (titrated, usually from 46.1 µM), actives largely listed as cytotoxic | actives 1.4% (n = 400,000) | AID 1347075, 2019; further: nearly all actives have a fitted effect of over 60% in size
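Screening of KB-3-1 cells (DMEM, 10% FBS, phenol-red free) ran from lowest to highest compound concentration; after 72 h at 37 °C viability was read luminescently and curves fitted.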
HT1080-NT tox – qHTS for induction of synthetic lethality in tumor cells producing 2HG: qHTS for the HT-1080-NT fibrosarcoma cell line; Potency, µM (top dose mostly 46.1 µM), actives largely listed as cytotoxic; HT-1080-NT fibrosarcoma viability, CellTiter-Glo ATP luminescence, 48 h; actives 1.6% (n = 360,000);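 further: NT is the 2HG producing partner of a matched IDH1 knockdown line; nearly all actives have a fitted effect of over 55% in size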
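Read-out is CellTiter-Glo luminescence after 10 minutes at room temperature, following 48 hours' compound treatment of HT-1080-NT cells (750 cells/well, RPMI, 5% FBS, 37 degrees C).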
HT1080 IDH1KD tx – qHTS for induction of synthetic lethality in tumor cells producing 2HG: qHTS for the HT-1080-IDH1KD cell line; actives 2% (n = 360,000); Potency, µM (top dose mostly 46.1 µM), hits mostly cytotoxic; HT-1080 IDH1 knockdown viability, ATP luminescence, 48 h
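% activity derives from luminescence (CellTiter-Glo), normalised to DMSO and no-cell wells. HT-1080-IDH1KD cells, 750/well, had 48 h compound exposure at 37 °C.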
MCF10A rereplic – A quantitative high throughput screen for small molecules that induce DNA re-replication in MCF 10a normal breast cells; MCF 10A DNA re-replication, Hoechst nuclear intensity, 48 h; Potency, µM (top dose mostly 46.1 µM), usual class: activators; actives 2.9% (n = 350,000); AID 624296, 2012; further: nearly all actives have a fitted effect of over 50% in size
KB-V1 MDR tox – qHTS assay for MDR1-selective chemotherapeutics: Primary screen using the drug-selected MDR subline cells KB-V1 | KB-V1 MDR cells viability, CellTiter-Glo, 72 h | Potency, µM (series often up to 46.1 µM), actives largely listed as cytotoxic | actives 3.4% (n = 400,000) | AID 1347076, 2019; further: nearly all actives have a fitted effect of over 60% in size
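KB-V1 MDR subline cells in DMEM (phenol-red free, 10% FBS) exposed to compounds in qHTS concentration series for 72 h at 37 degrees C. Viability read by CellTiter-Glo luminescence; concentration-effect curves fitted after normalization and correction.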
Numbers stand for hits; n = inactive; u = inconclusive; x = no result shown; [ ] = dose if it differs, or a comment. The list is not random: actives were taken first. Their share in the collection is about 7.9%. The call rests on the fitted dose curve; in most records, active means well fitted curve in the direction sought with a large enough effect; inconclusive means small, poorly fitted or top-dose-only effect, or another doubt; inactive means no such curve, though single readings can be large; an effect the other way counts as inactive or inconclusive.

SMILES | SW480 rerep | KB-3-1 tox | HT1080-NT tox | HT1080 IDH1KD tx | MCF10A rereplic | KB-V1 MDR tox
Cc1nc2ccccc2c2nc(NC(=O)Cc3ccccc3)nn12 | n | u | n | n | n | 18.4µM
CC1=C(C(=O)NCc2ccccc2F)C2(CCCCC2)OC1=O | x | n | x | x | x | n
COc1ccc(-c2ccc(C(=O)Nc3ccc(NC(C)=O)cc3)c3occc23)c(C)c1 | x | n | n | n | x | n
CCn1c(SCC(=O)Nc2ccc3c(c2)OCO3)nnc1-c1cnccn1 | n | n | n | n | n | 21µM
C=C1C=C(C(F)F)n2ncc(C(=O)NCc3ccccc3)c2N1 | x | n | x | x | x | n
Cc1ccnc(NC(=S)N2CCN(c3ccc(Br)cc3)CC2)c1 | x | n | x | x | x | n
COc1ccc(CCNC(=O)c2c(O)nc3c(C)cccn3c2=O)cc1OC | x | n | x | x | x | 6.5µM
CCc1ccccc1NC(=O)C1COc2ccccc2C1 (centres undefined) | x | n | x | x | x | u
CCCCN(CC)C(=O)Nc1ccc2c(c1)N(C)C(=O)c1ccccc1S2 | x | n | x | x | x | n
CSc1ncc(C(=O)NCc2ccc(C)cc2)c(C)n1 | x | n | x | x | x | n
COc1ccc(OC)c(NC(=O)c2cn3c4c(ccc(Cl)c4c2=O)OC(C)C3)c1 (centres undefined) | x | n | x | x | x | n
Cc1ccn2c(=O)c(NC(=O)c3cccc([N+](=O)[O-])c3C)c(C)nc2c1 | x | u | x | x | x | n
COc1cc([N+](=O)[O-])cc(/C=N/NC(=O)C(C)Nc2cccc3ccccc23)c1O (centres undefined) | u | u | u | 18.4µM | u | u
O=C(NC(Cc1ccccc1)c1ccc2c(c1)OCCCO2)c1ccccc1F (centres undefined) | n | n | n | n | n | 16.4µM
CCCCn1c(=O)cc(O)c2ccccc21 | n | n | n | n | n | n
CN(C)S(=O)(=O)N(CC(=O)NCCSCc1c(F)cccc1Cl)c1ccccc1 | x | n | x | x | x | u
O=C(COC(=O)c1cccc(Br)c1)Nc1ccc2[nH]c(=O)[nH]c2c1 | n | n | n | n | n | n
Cc1csc(=O)n1CC(=O)OCC(=O)Nc1ccc(F)c(F)c1F | x | n | n | n | x | n
CC1Cc2ccccc2N1c1ncnc2nc[nH]c12 (centres undefined) | n | 9.2µM | n | n | n | n
CCc1nc(N2CCCCC2)c2oc3ccccc3c2n1 | u | n | u | u | n | u
CN(CC(=O)Nc1ccc(Cl)cc1)c1ccc(S(=O)(=O)N2CCCCC2)cc1[N+](=O)[O-] | n | u | n | u | n | 16µM
COc1cc(Cl)ccc1OCc1cc(C(=O)N2C[C@]3(C)C[C@H]2CC(C)(C)C3)no1 | n | x | n | n | 21µM | x
CCOC(=O)c1cccc(Nc2cc(C)nc(C)n2)c1 | x | n | x | x | x | n
CCc1ccc2c(c1)NC(=O)C2(C)Cc1ccc(C(F)(F)F)o1 (centres undefined) | x | n | n | u | x | n
OC(c1cccc(F)c1)c1ncc(-c2ccc(Oc3ccccc3)cc2)[nH]1 (centres undefined) | x | n | 16.4µM | u | x | n
SMILES | SW480 rerep | KB-3-1 tox | HT1080-NT tox | HT1080 IDH1KD tx | MCF10A rereplic | KB-V1 MDR tox
O=C1OCCC1Sc1nnc2c(n1)[nH]c1ccccc12 (centres undefined) | x | x | n | n | x | x
CC(=O)Nc1sc2c(c1-c1nc3ccccc3s1)CN(C(C)C)CC2 | 2.6µM | u | x | x | u | u
CCOC(=O)CNC(=O)C(Cc1ccccc1)NS(=O)(=O)c1cccs1 (centres undefined) | n | n | n | n | 21µM | n
Cc1ccc(S(=O)(=O)N(C)c2ccc(OCC(=O)Nc3nc4ccccc4s3)cc2)cc1 | n | u | n | u | n | 2.9µM
COc1ccc(C(C#N)=Cc2ccc(NC(C)=O)cc2)cc1 | u | n | n | n | 16.4µM | n
CCOc1ccc(-n2c(SC(C)C(=O)OC)nc3c([nH]c4ccccc43)c2=O)cc1 (centres undefined) | x | n | x | x | x | n
CC(=O)n1cc(N(C(=O)CCl)c2ccc(C)cc2)c2ccccc21 | u | 18µM | 2.3µM | 2.9µM | 15µM | u
Cc1cccc2nc(CSc3nc4ccccc4o3)cn12 | n | u | n | n | n | 16µM
O=C(Cn1cc(S(=O)(=O)Cc2ccccc2)c2ccccc21)Nc1ccccc1 | n | n | n | n | n | 18.4µM
Cn1nnc2c(N3CCN(c4ccc(F)cc4)CC3)ncnc21 | x | n | x | x | x | n
O=Cc1cc(N=Nc2cccc(C(=O)O)c2)ccc1O | n | u | u | 15µM | n | n
O=Cc1ccc(N2N=C(c3ccccc3)CC2c2ccccc2)cc1 (centres undefined) | u | n | n | n | u | n
O=C1/C(=C\c2ccsc2)N2CCC1CC2 | n | n | n | n | n | n
O=C(CCNc1ccc(Br)cc1)c1cccc([N+](=O)[O-])c1 | n | n | 23µM | u | u | n
CCN1CCN(c2ccc(S(=O)(=O)N3CCCCC3)cc2NC(=O)c2ccc(F)cc2)CC1 | u | n | n | n | 7.3µM | n
COc1cc2c(cc1OC)CN(CCC(C)c1ccc(Cl)cc1)CC2 (centres undefined) | n | n | n | 15µM | u | n
Cc1ccc(C(=O)NNC(=O)c2ccc(S(=O)(=O)N3CCCCC3)cc2)cc1 | 16µM | n | n | u | u | n
CCN(CC)c1cc(C)c2cc(NC(=O)c3ccc(Br)o3)ccc2n1 | u | u | n | n | 9.2µM | u
Cc1cccc(C2=NN(c3ccccc3)[C@H](CO)[C@H]2c2ccc(F)cc2)c1 | 5.2µM | n | u | u | u | n
COCCn1c(C)cc(O)c(C(c2ccccc2)N2CCN(CCO)CC2)c1=O (centres undefined) | x | n | x | x | x | n
Nc1ncnc(N2CCOCC2)n1 | n | n | n | n | n | n
Cc1ccc2oc(-c3ccc(NC(=O)COc4ccccc4)cc3O)nc2c1 | x | u | x | x | x | n
